SF1 inhibitor: inhibitors of human nuclear receptor SF-1; AID 525; inhibition, % at 10 µM; actives 0.55% (n = 65,000); CHO-K1 Gal4-SF-1 LBD luciferase reporter;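 active = inhibition above the mean inhibition of all tested compounds plus 3 SD, cut at about 48% in these data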;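 also: 0% = SF-1 transfected cells with DMSO and 100% = mock-transfected cells lacking SF-1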
Target sequence (Q13285 whole entry, looked up, the tested form may be a part): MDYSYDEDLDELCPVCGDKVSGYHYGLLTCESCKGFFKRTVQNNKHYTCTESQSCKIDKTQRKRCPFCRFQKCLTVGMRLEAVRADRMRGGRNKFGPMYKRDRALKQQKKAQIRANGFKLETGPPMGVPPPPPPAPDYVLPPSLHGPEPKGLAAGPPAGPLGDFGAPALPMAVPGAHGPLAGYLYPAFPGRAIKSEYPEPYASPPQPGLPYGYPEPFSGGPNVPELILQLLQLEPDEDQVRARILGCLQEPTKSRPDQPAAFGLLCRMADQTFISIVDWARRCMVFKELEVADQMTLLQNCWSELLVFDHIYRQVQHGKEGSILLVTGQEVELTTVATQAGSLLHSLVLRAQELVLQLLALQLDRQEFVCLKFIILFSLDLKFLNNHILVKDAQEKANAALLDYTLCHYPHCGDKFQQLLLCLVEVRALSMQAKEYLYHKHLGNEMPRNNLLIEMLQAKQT
Numbers without * were called inactive. The entries come from a sample that favours hits as a whole.

SMILES	SF1 inhibitor
Cc1cccc(-n2ncc3c(NCc4ccco4)ncnc32)c1	-93
CC(=O)c1ccc(OCC(O)CN2CCN(Cc3ccc4c(c3)OCO4)CC2)cc1 (configuration not stated)	-27
COc1ccc(-c2c(N)nnc3c2[nH]c2ccccc23)cc1OC	7
O=C1/C(=C/Nc2ccc3c(c2)OCO3)CCc2ccccc21	74*
COc1ccc(C2=CSC3=NCCN23)cc1F	-8
COc1cccc(NC(=O)COc2ccccc2C(N)=O)c1	-62
CCc1c(C)nc2ncnn2c1N1CCCC(C(=O)NCc2ccc3c(c2)OCO3)C1 (configuration not stated)	-2
O=c1[nH]c2ccc(Br)cc2c(-c2ccccc2)c1CN1CCOCC1	10
COC(=O)c1cn(C(C)C(=O)NCc2ccco2)c2ccccc12 (configuration not stated)	13
COC(=O)c1cc(-c2cccc(OC)c2)n[nH]1	-6
COc1cc(-c2nnc3sc(-c4cccnc4)nn23)cc(OC)c1OC	18
O=S(=O)(NCc1csc(-c2ccccc2)n1)c1ccc(Cl)s1	12
Cc1c(NC(=O)c2ccc3c(c2)OCO3)cccc1-c1nc2ccccc2o1	-7
CCOC(=O)c1ccc(N2C(=O)CC(N3CCC(O)(c4ccc(Cl)cc4)CC3)C2=O)cc1 (configuration not stated)	12
COc1cccc2c1C(=O)c1c(O)c3c(c(O)c1C2=O)C[C@@](O)(C(C)=O)C[C@@H]3O[C@H]1C[C@H](N)[C@H](O)[C@H](C)O1	89*
Cc1cccc(NC(=O)CSc2nnc(-c3ccccc3C)o2)c1	-43
COc1ccc(-c2nnc(SCC(=O)c3cc(C)n(Cc4cccs4)c3C)o2)cc1	12
COc1ccc(-c2cc(C(=O)O)c(C)o2)cc1OC	51*
Cc1ccc(OCc2nc(-c3ccccc3)no2)c(C)c1	-59
CCN1CCCC1CNC(=O)c1cn(CC)c2ccc(S(=O)(=O)N3CCCCCC3)cc2c1=O (configuration not stated)	10
COC(=O)Cc1[nH]nc2c1C(c1cccc(OC)c1OC)C(C#N)=C(N)O2 (configuration not stated)	6
O=C(CN1C(=O)c2ccccc2C1=O)NCc1ccccn1	-10
CC1CCN(C(=O)c2ccc(N(C)S(C)(=O)=O)cc2)CC1	-16
Cc1ccc(-c2cc(C(=O)N3CCCC3)no2)cc1	51*
O=C(Cc1ccccc1)Nc1ccccc1N1CCN(c2ccccc2)CC1	1
SMILES	SF1 inhibitor
Cn1nc(CC(=O)Nc2ccc(N3CCN(C(=O)OC(C)(C)C)CC3)cc2)c2ccccc2c1=O	63*
c1ccc(OCCOc2ncnc3sccc23)cc1	-53
O=C(CC12CC3CC(CC(C3)C1)C2)NCO	-8
CCN1C(=O)C2(C(C#N)=C(N)Oc3cc(C)oc(=O)c32)c2ccccc21 (configuration not stated)	3
O=C(NCC1CCCO1)c1ccc2nc(N3CCCCC3)sc2c1 (configuration not stated)	-54
Cc1cccc(OCC(O)CN2C(C)(C)CC(O)CC2(C)C)c1C (configuration not stated)	2
c1ccc(N2CCN(c3nc4cc5c(cc4s3)OCCO5)CC2)cc1	-61
O=C(COc1ccc(-c2ccccc2)cc1)N1CCN(C(=O)c2cccnc2)CC1	-16
COC(=O)C(C)n1cnc2c(cnn2-c2ccc(Cl)cc2)c1=O (configuration not stated)	-53
COc1ccc2c(c1)c(C(=O)CNc1nc(C)cs1)c(C)n2C	6
Cc1cccc2cc(C#N)c(SCC(=O)N3CC(=O)Nc4ccccc43)nc12	64*
O=C(CS(=O)(=O)c1ccccc1)c1ccc2c(c1)OCCO2	-52
CC(=O)/C=C(\C)Nc1ccc(-c2cnc(-c3ccccc3)o2)cc1	-57
c1ccc(-c2ccc(-c3ccccn3)nn2)nc1	53*
Cc1ccc(NC(=O)Cc2nn(C)c(=O)c3ccccc23)cc1F	80*
N#CC(C#N)=c1ccc2c(c1)NC1(CCCCC1)N=2	65*
CC(=O)c1c(C)[nH]c(C(=O)NCCC2=CCCCC2)c1C	-84
CCn1c(CSc2nc(C)cc(C)n2)nnc1SCC(=O)Nc1ccccc1	-3
CC(C)C(C(=O)Nc1nccs1)c1ccccc1 (configuration not stated)	11
CSc1nc2sc3c(c2c2nncn12)CCC3	1
CSc1nc(C)c2c(c1C#N)CCCC2	0
CCOC(=O)Cn1cc(C(=O)OC)c2ccccc21	-6
COc1ccc(O)c(C(=O)CC(=O)c2ccc(F)cc2)c1	52*
COc1ccc2cc(C(=O)NCc3ccco3)c(=O)oc2c1	11
CC(=O)NC1(C(F)(F)F)NC(=O)N(CC(C)C)C1=O (configuration not stated)	4
SMILES	SF1 inhibitor
c1ccc(-c2nnc3n2N=C(c2ccc4c(c2)OCO4)CS3)nc1	-3
CC(=O)c1c(C)[nH]c(C(=O)NCCc2cccc(C)c2)c1C	-71
COc1ccc(-c2noc(C3CCCN(C(=O)CCc4ccccc4)C3)n2)cc1 (configuration not stated)	4
Cc1cc(C)n2nc(SCC(=O)c3ccccc3)nc2n1	-6
Cn1c(C(C#N)C(=O)c2ccco2)nc2ccccc21 (configuration not stated)	-59
Cc1cc(C)nc(-n2nc(C)cc2Nc2ccccc2)n1	20
Cc1cccc(N2CCN(C(=O)CSCc3c(C)noc3C)CC2)c1C	50*
CCOc1cc(CNc2ccc3[nH]c(=O)[nH]c3c2)ccc1OCC(=O)NC(C)(C)C	-26
O=C(NC1(C(=O)NC2CCCCC2)CCCCC1)c1ccc2c(c1)OCO2	-11
Cc1ccc(N=Cc2ccc[nH]2)c(O)c1	-9
